The values below come from PubChem BioAssay (NCI).

The structures appear in SMILES notation. This is part of a sample that, as a whole, favours compounds with a hit. Of some 83,000 tested, about 20% had one in any assay.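 In brief: 96-well plates, 48 h treatment, single concentration, percent growth endpoint.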 Activity calls are given as the source filed them. Rule for the calls: active = growth percent below 10; inactive = the rest.

The assay deals with MDA-MB-468 breast. Kind of assay: NCI-60 one-dose screen, 48 h (100 = growth as untreated, 0 = no growth, -100 = all killed). Conditions: 10 µM unless noted.
For `NS(=O)(=O)c1ccc(CCNC(=O)/C=C/c2ccc(Cl)cc2)cc1`, the growth was 103% (inactive).

With `COc1ccc(C2=C(c3ccccc3)c3ccc(OC(C)=O)cc3OC2(C)C)cc1`, the growth was 86.2% (inactive).

On to `COc1cc(Cl)cc(-c2nn(C(=O)NCCN3CCOCC3)cc2-c2ccncc2)c1`, for which the growth was 27.6% (inactive).

As to `CC(=O)[C@@H]1CC[C@]2(COS(=O)(=O)c3ccc(C)cc3)CC[C@]3(C)[C@H](CC[C@@H]4[C@@]5(C)CCCNC(C)(C)[C@@H]5CC[C@]43C)[C@@H]12`, the growth is 20.2% (inactive).

`N#Cc1c(NC(=O)c2cccc(C(F)(F)F)c2)sc2c1CCC(=O)C2`: the growth is -8.78% (active).

As for `NC(N)=NCCCCCNc1noc(Cc2c[nH]c3cc(Br)ccc23)n1`, the growth was 1.76% (active).

In the case of `CC(=O)OCC(OC(C)=O)C(OC(C)=O)C(OC(C)=O)C(OC(C)=O)C(/C=N/Nc1ccccc1)=N/Nc1ccccc1` (stereo not given), the growth was 46.4% (inactive).

In the case of `O=C1C(SCc2ccccc2)=C(Cl)CN1c1ccccc1`, the growth was 79.7% (inactive).

For the compound `CC/C=C/[C@@H]1C=C[C@@H]2CCC[C@H]2[C@@H]1CC[C@H](O)[C@H](C)N`, the growth is -76.6% (active).

On to `COc1cc(OC)c2sc(-c3ccc(-n4cncc4-c4cc(OC)c(OC)c(OC)c4)cc3)nc2c1`, for which the growth is 43.5% (inactive).

`CSC1=NCCCC1`: the growth was 102% (inactive).

On to `Cc1cc2nc3c4cc(N)ccc4n(CCN(C)C)c3nc2cc1C`, for which the growth was -5.6% (active).

On to `C#CCOc1cccc(-c2ncc3cc(NC(=O)CCl)ccc3n2)c1`, for which the growth is -60.6% (active).

As for `Clc1cnc(Nc2ccc(OCCN3CCCC3)cc2)nc1NCc1ccco1`, the growth is 16.6% (inactive).

Consider `CCOC(=O)c1c(Nc2nc3ccccc3s2)sc2c1CCC(=O)C2`, for which the growth is 94.8% (inactive).

`CCOc1cc(CNc2ccc(N3CCOCC3)c(C(=O)O)c2)ccc1OC`: the growth was 94.7% (inactive).

In the case of `COc1cc(C2CC(c3ccc(Nc4ccnc5cc(Cl)ccc45)cc3)=NN2c2ccccc2)cc(OC)c1OC` (stereo not given), the growth was 44.6% (inactive).

As to `CN1CCN(c2ccc(-c3ccc4ncc(C#N)c(Nc5ccc(F)c(Cl)c5)c4c3)cn2)CC1`, the growth was 10.6% (inactive).

As to `OCc1cc(CN2CCCCC2)c(O)c2ncccc12`, the growth was 76.7% (inactive).

As for `Cn1cc(-c2csc(-c3cn(CCCN4CCOCC4)c4ccc(F)cc34)n2)c2cccnc21`, the growth is 49.3% (inactive).

With `N#CC1C=CN(CC(N)=O)c2ccc3cccnc3c21` (stereo not given), the growth was 96.2% (inactive).

Take `CN(C)C/C=C/C(=O)Nc1cc2c(Nc3cccc(Cl)c3F)ncnc2cc1OCCOC(F)F`: the growth is -44.6% (active).

As to `Cc1cccc2c3c(sc12)C(c1ccc(Cl)cc1)C(C#N)=C(N)O3` (stereo not given), the growth was 17.3% (inactive).

Consider `COc1ccc(N(C)c2ncnc3occ(C)c23)cc1`, for which the growth was 30.2% (inactive).

Regarding `CN1C(=O)CN2CCc3ccccc3C2c2cc(Cl)ccc21` (stereo not given), the growth was 115% (inactive).
